Screens as filed in PubChem BioAssay.
This is a sample that favours compounds with a hit; in the whole collection about 4% have one here.
NALP3 yeast inh – NALP3 inhibition in yeast | inhibition, % at 10 µM | Yeast reconstituted NLRP3/ASC/caspase-1, beta-gal luminescence, 24 h | 330,000 tested, 0.39% active;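 active = inhibition of 50% or more; inactive = inhibition below 50%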;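 also: plate controls were induced DMSO wells for no effect and uninduced yeast grown without galactose for full effect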
tim23-1 inh – growth inhibitors of tim23-1 mutant yeast; AID 463212; S. cerevisiae tim23-1 growth, BacTiter-Glo luminescence, 24 h; inhibition, % at 20 µM; 330,000 tested, 1.3% active;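 active = growth inhibition of the mutant yeast at or above 50%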;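 also: temperature-sensitive mutant grown at 25 °C; plate controls were DMSO-treated mutant yeast for no effect and medium wells lacking yeast for full effect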
TIM10 inh – growth inhibitors of TIM10 yeast strain; S. cerevisiae TIM10 strain growth, BacTiter-Glo luminescence, 24 h; inhibition, % at 10 µM; 330,000 tested, 1.4% active;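 active = inhibition of 40% or more at the single tested concentration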;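 also: wild-type TIM10 isogenic control strain grown at permissive 25 °C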
NALP1 inh – inhibitors of NALP1 inflammasome in yeast. S. cerevisiae NALP1/ASC/caspase-1 growth, X-gal OD620, 72 h. inhibition, % at 10 µM. 280,000 tested, 0.61% active. AID 2071; in the data active = inhibition mostly above about 24%, no sharp cut-off; inactive = mostly below about 32%
tim10-1 inh – growth inhibitors of tim10-1 mutant yeast. S. cerevisiae tim10-1 ts strain growth, BacTiter-Glo, 24 h. inhibition, % at 20 µM. 330,000 tested, 2.2% active. AID 463190;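 active = inhibition of at least 40%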;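 also: mutant grown at 25 °C; 0% = DMSO wells with yeast and 100% = wells holding no yeast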
tim10-1 confirm – confirmation of tim10-1 mutant yeast growth inhibitors. shares compounds with tim10-1 inh. S. cerevisiae tim10-1 ts strain growth, BacTiter-Glo, 24 h. inhibition, % at 20 µM. 7,400 tested, 56% active;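 active = inhibition of yeast growth at or above a set limit in either of two repeat tests at 20 µM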;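 also: tim10-1 mutant grown at permissive 25 °C to find synthetic lethal compounds; 0% = DMSO yeast wells and 100% = medium wells without yeast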
An asterisk follows results filed as active; . = no result shown.

SMILES	NALP3 yeast inh	tim23-1 inh	TIM10 inh	NALP1 inh	tim10-1 inh	tim10-1 confirm
C/C(=N\OCc1ccc(C#N)cc1)c1ccc(S(=O)(=O)N(C)C)cc1	9	33	10	21	42*	41*
O=S(=O)(Nc1ccc(-n2cccc2)cc1)c1ccc(Cl)cc1Cl	37	13	33	50	48*	26
Cc1ccc(-c2nnc(-c3ccccc3)c(-c3ccccc3)n2)cc1	-10	21	26	10	33	.
Cc1ccc(C(=O)Nc2ncc([N+](=O)[O-])s2)cc1	.	.	.	22	.	.
O=C(CN1C(=O)/C(=C\c2cccc(Br)c2)Oc2ccccc21)NCCCN1CCOCC1	-1	32	21	8	44*	26
CCOC(=O)Cc1cc(-c2ccc(O)cc2)nc2ccc3ccccc3c12	19	22	19	15	42*	24
CCC(=NCc1ccccc1)c1c(C(F)(F)F)[nH]n(-c2nc3ccccc3s2)c1=O	6	38	18	33	46*	35*
CCOC(=O)c1ccc2nc(NC(=O)c3ccco3)sc2c1	12	41	40	-2	41*	26
CCc1nc(N2CCN(C(=O)c3ccco3)CC2)c(C#N)c2c1COC(C)(C)C2	23	30	14	21	26	.
Cc1onc(-c2ccccc2Cl)c1C(=O)N1CCCCC1	11	9	15	8	4	.
COc1cc2c(cc1OC)C(C)N(C(=O)CCc1c[nH]c3ccccc13)CC2 (centres undefined)	14	19	7	27	31	.
Cc1cccc(C2Nc3cccc4cccc(c34)N2)c1	15	41	36	24	41*	24
CC1=C(C(=O)OCCC(C)C)C(c2ccc3c(c2)OCO3)NC(=O)N1 (centres undefined)	21	19	-2	4	8	.
CCN(CC)c1nc(-c2cccc(OC)c2O)nc2ccccc12	12	27	29	-13	47*	36*
CCNc1nnc(CSc2nc3ccccc3s2)s1	35	45	31	2	44*	39*
O=C(C1CCN(S(=O)(=O)c2cccc3nsnc23)CC1)N1CC=C(c2ccccc2)CC1	11	10	12	15	43*	21
CC(C)(C)C(=O)[C@@H]1[C@@H]2C(=O)N(C3CCCCC3)C(=O)[C@@H]2[C@H]2c3ccccc3C=CN12	-6	26	26	26	40*	26
O=C(/C=C/c1cccs1)Nc1cccc(NC(=O)/C=C/c2cccs2)n1	18	35	31	30	40*	11
CC1(NC(=O)CCc2nc3ccccc3c(=O)[nH]2)CCS(=O)(=O)C1 (centres undefined)	13	-23	-3	11	-24	.
NNc1nc(Nc2ccccc2)nc(Nc2ccccc2)n1	33	43	25	-7	51*	42*
CCCCc1cc(=O)oc2cc(OCC(=O)NCc3ccccn3)ccc12	16	23	2	16	48*	-2
COC(=O)Cc1nnc(SCC(=O)Nc2ccccc2)c2ccccc12	4	27	22	27	30	.
Cc1ccc(NC(=S)/N=C(\N)Nc2nc(C)c3cc(C)ccc3n2)c(C)c1	-5	48	32	1	50*	37*
O=C(c1cc2ccccc2oc1=O)N(Cc1ccco1)Cc1cccs1	10	36	2	6	27	.
CC(/C=N/NC(=O)CSc1ccccn1)=C\c1ccc(C(C)C)cc1	10	39	-4	46	39	.
SMILES	NALP3 yeast inh	tim23-1 inh	TIM10 inh	NALP1 inh	tim10-1 inh	tim10-1 confirm
COC(=O)c1cc(COc2ccc3oc(C)c(C(=O)OC(C)C)c3c2)c(C)o1	2	3	-6	10	16	.
COc1ccc(CCN2Cc3c(N)cccc3C2=O)cc1OC	9	25	6	-14	1	.
COc1cc(C(=O)Oc2c(CN3CCOCC3)cc(Cl)c3cccnc23)cc(OC)c1OC	36	24	16	-29	29	.
CCOc1ccc(CCNC(=O)COC(=O)c2sccc2C)cc1OCC	27	8	4	.	17	.
N/C(=N\OC(=O)c1ccc(Cl)cc1)c1cccnc1	6	50	33	-15	65*	62*
CCN(Cc1ccccc1)S(=O)(=O)c1c(C)[nH]c(C)c1C(=O)N1CCCCC1	5	-9	-3	-3	3	.
Clc1ccc(Cn2c(-c3cccnc3Cl)nc3ccccc32)c(Cl)c1	2	22	22	7	42*	12
COc1ccc(-c2[nH]c(-c3ccc4c(c3)OCO4)nc2-c2ccccc2)cc1	-15	49	22	12	54*	28
O=C(O)c1ccc(Nc2nc(-c3ccccc3)nc3ccccc23)cc1	1	15	4	10	53*	15
COC(=O)c1c(NC(=O)C(=O)N2CCOCC2)sc2c1CCCC2	13	49	10	11	52*	3
COc1ccccc1NC(=O)c1cc(S(=O)(=O)N2CCCCCC2)ccc1F	2	15	9	20	12	.
Cc1cccc(NS(=O)(=O)c2nnc(NC(=O)C3CCCCC3)s2)c1	6	7	-2	1	10	.
CC1(C)CC[C@]2(C(=O)O)CC[C@]3(C)C(=CC[C@@H]4[C@@]5(C)CC[C@H](O[C@@H]6O[C@H](C(=O)O)[C@@H](O)[C@H](O[C@@H]7OC[C@H](O)[C@H](O)[C@H]7O)[C@H]6O)C(C)(C)[C@@H]5CC[C@]43C)[C@@H]2C1	17	-84	-12	.	-253	.
CC(C)Sc1oc(-c2ccco2)nc1S(=O)(=O)c1ccccc1	20	49	30	-63	41*	30
CN(C1CCCCC1)S(=O)(=O)c1ccc(NC(=O)c2ccco2)cc1	42	42	11	1	44*	29*
Cc1c(C)n(Cc2ccc(F)cc2)c2ccc(C(=O)N3CCN(c4ccccn4)CC3)cc12	15	30	13	10	26	.
N/C(=N\OC(=O)c1ccc(Cl)cc1)c1ccn[nH]1	5	31	31	-2	21	.
COc1ccc(-n2c(C)cc(C(=O)COC(=O)Cn3cnc4ccccc43)c2C)cc1	15	35	28	-3	53*	28
CC(C)(C)C1CCc2nc(NC(=O)Cc3cn4ccsc4n3)sc2C1 (centres undefined)	-22	47	30	10	57*	34*
CC(C)C(=O)N1CCC2(CC1)Oc1ccc(F)cc1C(=O)C21CC(c2cccnc2)=NO1 (centres undefined)	-3	-9	-12	-86	3	.
COc1ccc(N(C)S(=O)(=O)c2cccc(C(=O)OCC(=O)c3c(N)n(C)c(=O)n(C)c3=O)c2)cc1	14	18	6	.	9	.
COc1ccc(Cc2nnc(NC(=O)Nc3ccccc3F)s2)cc1OC	14	15	-3	10	8	.
CCOC(=O)c1sc(NC(=O)C2CC2)cc1C	33	48	37	17	54*	22
